Measured values as given in PubChem BioAssay (NCI).
About 83,000 compounds went through this panel and 20% of them were active in at least one assay; those are over-represented in the sample as a whole.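 Results are percent growth after 48 hours of single-concentration exposure. 100 means growth as in untreated cells, lower positive values show inhibition; negative values down to -100 show cell death.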 Unmarked numbers belong to inactive results. Calls of active or inactive are those of the source. The calls were made as follows: active = growth percent below 10; inactive = the rest.

Tested on: OVCAR-5 ovarian
Test: NCI-60 one-dose screen, 48 h (100 = growth as untreated, 0 = no growth, -100 = all killed)
Conditions: 10 µM unless noted

Compound	growth
Fc1cccc(CNc2nc(SCCN3CCOCC3)nc3c2cnn3CC(Cl)c2ccc(Br)cc2)c1 (stereo unspecified)	59.9%
O=C(Nc1nc2ccc([N+](=O)[O-])cc2s1)Nc1ccc(Cl)cc1Cl	84.6%
Nc1nnc(CS(=O)(=O)c2ccccc2)s1	109%
CCCCCCCCc1ccc(C(=O)Nc2ccc(C)cc2C(=O)O)cc1	109%
COc1ccc2c(c1)c(-c1cc(N)n3nc(-c4c[nH]c5ccccc45)cc3n1)cn2C	-69.7% (active)
Clc1ccc(CNc2nc(SCCN3CCOCC3)nc3c2cnn3CC(Cl)c2ccc(Br)cc2)cc1 (stereo unspecified)	75.5%
CCC(=O)c1cc(C(=O)OC)c2ccc3c4ccccc4ccc3n12	73.8%
Nc1cc(-c2c[nH]c3ccc(Cl)cc23)nc2cc(-c3c[nH]c4ccccc34)nn12	-50.4% (active)
CCCCNc1ccc2c3c(cccc13)C(=O)N(NCC(O)COc1ccc3c(C)cc(=O)oc3c1)C2=O (stereo unspecified)	106%
O=C(OCCOCCO)N(c1cccc(Br)c1)c1nc(SCCN2CCOCC2)nc2c1cnn2CC(Cl)c1ccc(Br)cc1 (stereo unspecified)	34.7%
CCN1C(=O)N(CC)C2NNC(Sc3c(C(=O)O)c4ccccc4n(CC(C)C)c3=O)=NC21 (stereo unspecified)	24.2%
CCN1C(=O)N(CC)C2NNC(Sc3c(C(=O)O)c4ccccc4n(CCC(C)C)c3=O)=NC21 (stereo unspecified)	21.4%
COc1ccc(C(=O)c2cc(C(C)=O)c3c(C)cc(C)cn23)cc1	80.5%
O=C(N/N=C/c1ccc(Cl)cc1)c1ccc(OCc2nc3ccc(Cl)cc3[nH]2)cc1	35.4%
COC(=O)c1cc(C(=O)C(Br)Br)n2c1ccc1c3ccccc3ccc12	64.4%
O=C(Nc1nc2ccccc2s1)Nc1ccccc1Cl	89.6%
Oc1ccc(Cl)c(Nc2ncnc3c2cnn3CC(Cl)c2ccc(Br)cc2)c1 (stereo unspecified)	49.6%
ClC(Cn1ncc2c(Nc3cccc(Br)c3)nc(SCCN3CCOCC3)nc21)c1ccc(Br)cc1 (stereo unspecified)	18.1%
Nc1cc(-c2c[nH]c3ccc(F)cc23)nc2cc(-c3c[nH]c4ccccc34)nn12	1.01% (active)

Compound	growth
O=C1Nc2cc(-c3ccc(NS(=O)(=O)c4ccc(F)c(Cl)c4)cc3)ccc2/C1=C/c1ccc[nH]1	19.7%
O=C1CCC(N2C(=O)c3cccc(NCCOCCOCCOCCC(=O)NCCCC(=O)NC(c4ccc5c(c4)OCO5)c4cc(Cl)c5cccnc5c4O)c3C2=O)C(=O)C1 (stereo unspecified)	63.8%
Cn1cc(-c2cc3nc(-c4c[nH]c5ccccc45)cc(N)n3n2)c2ccccc21	-39.4% (active)
CN1C(=O)C(O)(CC(=O)c2cc3ccccc3oc2=O)c2ccccc21 (stereo unspecified)	107%
COc1ccc(Nc2nnc(-c3c[nH]c4ccccc34)o2)cc1	103%
Cc1cccc(C)c1Nc1nnc(-c2c[nH]c3ccccc23)o1	103%
Cc1ccc(O)cc1Nc1nc(SCCN2CCOCC2)nc2c1cnn2CC(Cl)c1ccc(Br)cc1 (stereo unspecified)	18.8%
Fc1ccccc1CNc1nc(SCCN2CCOCC2)nc2c1cnn2CC(Cl)c1ccc(Br)cc1 (stereo unspecified)	71.3%
COC(=O)c1cc(C(=O)CBr)n2c1ccc1c3ccccc3ccc12	72.8%
Oc1ccc(F)c(Nc2nc(SCCN3CCOCC3)nc3c2cnn3CC(Cl)c2ccc(Br)cc2)c1 (stereo unspecified)	40.5%
COC(=O)c1c(C(=O)OC)c2ccc3c4ccccc4ccc3n2c1C(=O)C(C)Br (stereo unspecified)	75.7%
Cc1nn(-c2ccccc2)c2nc(C)n(C(=O)N/N=C/c3cccc([N+](=O)[O-])c3)c(=O)c12	84.7%
COc1c2c(c(Br)c3c1C(CCc1ccccc1)N(C)CC3)OCO2 (stereo unspecified)	29.9%
COc1ccc2[nH]cc(-c3cc(N)n4nc(-c5c[nH]c6ccccc56)cc4n3)c2c1	7.37% (active)
CC(C)(C)C(=O)C1CC(C#N)=C2C=Cc3c(ccc4ccccc34)N21 (stereo unspecified)	121%
Oc1ccc(Cl)c(Nc2nc(SCCN3CCOCC3)nc3c2cnn3CC(Cl)c2ccc(Br)cc2)c1 (stereo unspecified)	50.4%
Fc1ccc(F)c(CNc2nc(SCCN3CCOCC3)nc3c2cnn3CC(Cl)c2ccc(Br)cc2)c1 (stereo unspecified)	63%
CN1CCN(C(=O)Oc2cc3c(c4ccccc24)[C@H](CCl)CN3C(=O)c2cc3cc(OCCCN4CCC4)ccc3[nH]2)[C@H]2CSSC[C@H]21	-19.6% (active)
Nc1nc(-c2ccccc2)c(N=Nc2ccc(Cl)cc2Cl)s1	-61.9% (active)

Tested on: OVCAR-4 ovarian
Test: as above
Conditions: 10 µM unless noted

Compound	growth
Fc1cccc(CNc2nc(SCCN3CCOCC3)nc3c2cnn3CC(Cl)c2ccc(Br)cc2)c1 (stereo unspecified)	27.3%
O=C(Nc1nc2ccc([N+](=O)[O-])cc2s1)Nc1ccc(Cl)cc1Cl	54.6%
Nc1nnc(CS(=O)(=O)c2ccccc2)s1	121%
CCCCCCCCc1ccc(C(=O)Nc2ccc(C)cc2C(=O)O)cc1	99.8%
COc1ccc2c(c1)c(-c1cc(N)n3nc(-c4c[nH]c5ccccc45)cc3n1)cn2C	-29.8% (active)
Clc1ccc(CNc2nc(SCCN3CCOCC3)nc3c2cnn3CC(Cl)c2ccc(Br)cc2)cc1 (stereo unspecified)	44.6%
CCC(=O)c1cc(C(=O)OC)c2ccc3c4ccccc4ccc3n12	1.22% (active)
Nc1cc(-c2c[nH]c3ccc(Cl)cc23)nc2cc(-c3c[nH]c4ccccc34)nn12	19.8%
CCCCNc1ccc2c3c(cccc13)C(=O)N(NCC(O)COc1ccc3c(C)cc(=O)oc3c1)C2=O (stereo unspecified)	74.6%
O=C(OCCOCCO)N(c1cccc(Br)c1)c1nc(SCCN2CCOCC2)nc2c1cnn2CC(Cl)c1ccc(Br)cc1 (stereo unspecified)	23.5%
CCN1C(=O)N(CC)C2NNC(Sc3c(C(=O)O)c4ccccc4n(CC(C)C)c3=O)=NC21 (stereo unspecified)	67%
CCN1C(=O)N(CC)C2NNC(Sc3c(C(=O)O)c4ccccc4n(CCC(C)C)c3=O)=NC21 (stereo unspecified)	46.5%
COc1ccc(C(=O)c2cc(C(C)=O)c3c(C)cc(C)cn23)cc1	49.8%
O=C(N/N=C/c1ccc(Cl)cc1)c1ccc(OCc2nc3ccc(Cl)cc3[nH]2)cc1	-8.33% (active)
COC(=O)c1cc(C(=O)C(Br)Br)n2c1ccc1c3ccccc3ccc12	48.8%
O=C(Nc1nc2ccccc2s1)Nc1ccccc1Cl	34.2%
Oc1ccc(Cl)c(Nc2ncnc3c2cnn3CC(Cl)c2ccc(Br)cc2)c1 (stereo unspecified)	57.8%
ClC(Cn1ncc2c(Nc3cccc(Br)c3)nc(SCCN3CCOCC3)nc21)c1ccc(Br)cc1 (stereo unspecified)	34.6%
Nc1cc(-c2c[nH]c3ccc(F)cc23)nc2cc(-c3c[nH]c4ccccc34)nn12	47.8%

Compound	growth
O=C1Nc2cc(-c3ccc(NS(=O)(=O)c4ccc(F)c(Cl)c4)cc3)ccc2/C1=C/c1ccc[nH]1	26.4%
O=C1CCC(N2C(=O)c3cccc(NCCOCCOCCOCCC(=O)NCCCC(=O)NC(c4ccc5c(c4)OCO5)c4cc(Cl)c5cccnc5c4O)c3C2=O)C(=O)C1 (stereo unspecified)	60.2%
Cn1cc(-c2cc3nc(-c4c[nH]c5ccccc45)cc(N)n3n2)c2ccccc21	-39.9% (active)
CN1C(=O)C(O)(CC(=O)c2cc3ccccc3oc2=O)c2ccccc21 (stereo unspecified)	99.9%
COc1ccc(Nc2nnc(-c3c[nH]c4ccccc34)o2)cc1	85.3%
Cc1cccc(C)c1Nc1nnc(-c2c[nH]c3ccccc23)o1	102%
Cc1ccc(O)cc1Nc1nc(SCCN2CCOCC2)nc2c1cnn2CC(Cl)c1ccc(Br)cc1 (stereo unspecified)	32.3%
Fc1ccccc1CNc1nc(SCCN2CCOCC2)nc2c1cnn2CC(Cl)c1ccc(Br)cc1 (stereo unspecified)	45%
COC(=O)c1cc(C(=O)CBr)n2c1ccc1c3ccccc3ccc12	101%
Oc1ccc(F)c(Nc2nc(SCCN3CCOCC3)nc3c2cnn3CC(Cl)c2ccc(Br)cc2)c1 (stereo unspecified)	31.9%
COC(=O)c1c(C(=O)OC)c2ccc3c4ccccc4ccc3n2c1C(=O)C(C)Br (stereo unspecified)	41.4%
Cc1nn(-c2ccccc2)c2nc(C)n(C(=O)N/N=C/c3cccc([N+](=O)[O-])c3)c(=O)c12	53.2%
COc1c2c(c(Br)c3c1C(CCc1ccccc1)N(C)CC3)OCO2 (stereo unspecified)	59.9%
COc1ccc2[nH]cc(-c3cc(N)n4nc(-c5c[nH]c6ccccc56)cc4n3)c2c1	30.9%
CC(C)(C)C(=O)C1CC(C#N)=C2C=Cc3c(ccc4ccccc34)N21 (stereo unspecified)	79.3%
Oc1ccc(Cl)c(Nc2nc(SCCN3CCOCC3)nc3c2cnn3CC(Cl)c2ccc(Br)cc2)c1 (stereo unspecified)	31.7%
Fc1ccc(F)c(CNc2nc(SCCN3CCOCC3)nc3c2cnn3CC(Cl)c2ccc(Br)cc2)c1 (stereo unspecified)	23.2%
CN1CCN(C(=O)Oc2cc3c(c4ccccc24)[C@H](CCl)CN3C(=O)c2cc3cc(OCCCN4CCC4)ccc3[nH]2)[C@H]2CSSC[C@H]21	-1.62% (active)
Nc1nc(-c2ccccc2)c(N=Nc2ccc(Cl)cc2Cl)s1	-2.75% (active)
